Results published in the supplement of paper PMC7695840.
Counter-ions that a name gives are not always drawn.

Legend:
[1] = system: Staphylococcus aureus MW2 delta-mecA (mecA-); assay: normalized GFP fluorescence (growth of mecA- strain) (fraction of control range); higher = more growth of mecA- strain; details: compound concentration: 150 uM; cefoxitin: subinhibitory; fluorescent label: GFP
Summary of the method: (§1)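 Pre-induced S. aureus MW2 mecA+ (DsRed) and ΔmecA (GFP) cells were mixed 1:1 in LB with a daily-set subinhibitory cefoxitin dose. They were dispensed at 5 µL/well onto 150 μM compound (1.5% DMSO) in 1536-well plates, single replicate. Growth was 20 h at 37 °C, 90% humidity, unshaken, and DsRed (540/590) and GFP (485/520) were then read. Each channel was scaled per plate between the medians of the single-strain controls. Plates with high No Treatment ratios and rows with DsRed/GFP >10 were excluded.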

[2] = system: Staphylococcus aureus MW2 (mecA+); assay: normalized DsRed fluorescence (growth of mecA+ strain) (fraction of control range); higher = more growth of mecA+ strain; details: compound concentration: 150 uM; cefoxitin: subinhibitory; fluorescent label: DsRed
Summary of the method: as §1

Row | Compound | normalized GFP fluorescence [1] | normalized DsRed fluorescence [2]
1 | CC(C)NCC(O)COc1cccc2[nH]ccc12 (stereo not drawn) | 0.242 | 1.01
2 | Cc1ccc(O)c([C@H](CCN(C(C)C)C(C)C)c2ccccc2)c1 [Tolterodine tartrate (Detrol LA)] | 0.08 | 0.489
3 | CCc1nn(CCCN2CCN(c3cccc(Cl)c3)CC2)c(=O)n1CCOc1ccccc1 | 0.108 | 0.736
4 | CC12CCC(CC1=O)C2(C)C (stereo not drawn) | 0.212 | 1.15
5 | CCCCC1C(=O)N(c2ccccc2)N(c2ccc(O)cc2)C1=O (stereo not drawn) | -0.0111 | 0.377
6 | CC(C[N+](C)(C)C)OC(N)=O (stereo not drawn) | 0.554 | 0.879
7 | CC(C)CN(C[C@@H](O)[C@H](Cc1ccccc1)NC(=O)O[C@H]1CCOC1)S(=O)(=O)c1ccc(N)cc1 [Amprenavir (Agenerase)] | 0.174 | 0.506
8 | COC1=CC(=O)C[C@@H](C)[C@]12Oc1c(Cl)c(OC)cc(OC)c1C2=O | 0.227 | 0.425
9 | CN1CCN(C2=Nc3ccccc3Oc3ccc(Cl)cc32)CC1 | 0.35 | 1.01
10 | Cc1c2oc3c(C)ccc(C(=O)N[C@@H]4C(=O)N[C@H](C(C)C)C(=O)N5CCC[C@H]5C(=O)N(C)CC(=O)N(C)[C@@H](C(C)C)C(=O)O[C@@H]4C)c3nc-2c(C(=O)N[C@@H]2C(=O)N[C@H](C(C)C)C(=O)N3CCC[C@H]3C(=O)N(C)CC(=O)N(C)[C@@H](C(C)C)C(=O)O[C@@H]2C)c(N)c1=O | -0.00268 | 0.0533
11 | CCCCC1C(=O)N(c2ccccc2)N(c2ccccc2)C1=O [Phenylbutazone (Butazolidin, Butatron)] | 0.207 | 0.436
12 | CC(C)(C)C(=O)OCOP(=O)(COCCn1cnc2c(N)ncnc21)OCOC(=O)C(C)(C)C [Adefovir Dipivoxil (Preveon, Hepsera)] | 0.38 | 0.712
13 | CN(C)CCCN1c2ccccc2Sc2ccc(Cl)cc21 | -0.00289 | 1.26
14 | CCC(=O)O[C@@H](O[P@](=O)(CCCCc1ccccc1)CC(=O)N1C[C@H](C2CCCCC2)C[C@H]1C(=O)O)C(C)C [Fosinopril sodium (Monopril)] | 0.0781 | 0.378
15 | COC(=O)Nc1nc2cc(C(=O)c3ccccc3)ccc2[nH]1 | 0.145 | 1.25
16 | O=C(O)c1cc(/N=N/c2ccc(S(=O)(=O)Nc3ccccn3)cc2)ccc1O [Sulfasalazine (Azulfidine)] | 0.311 | 0.584
17 | CCC1(C)OC(=O)N(C)C1=O (stereo not drawn) | 0.387 | 0.876
18 | Nc1cccc2c1CN(C1CCC(=O)NC1=O)C2=O (stereo not drawn) [Lenalidomide] | 0.34 | 0.974
19 | COc1cc(C2Oc3ccc(C4Oc5cc(O)cc(O)c5C(=O)C4O)cc3OC2CO)ccc1O (stereo not drawn) [Silymarin (Silybin B)] | 0.34 | 0.987
20 | CCCCNc1cc(C(=O)O)cc(S(N)(=O)=O)c1Oc1ccccc1 | 0.446 | 0.877
21 | CC1Cc2ccccc2N1NC(=O)c1ccc(Cl)c(S(N)(=O)=O)c1 (stereo not drawn) | 0.39 | 0.625
22 | C=C1/C(=C\C=C2/CCC[C@]3(C)[C@@H]([C@H](C)CCCC(C)(C)O)CC[C@@H]23)C[C@@H](O)C[C@@H]1O [Calcitriol (Rocaltrol)] | -0.00685 | 1
23 | CC1=CC(=O)c2ccccc2C1=O | 0.0466 | 0.307

Row | Compound | normalized GFP fluorescence [1] | normalized DsRed fluorescence [2]
24 | CCOc1ccc(Cc2cc([C@@H]3O[C@H](CO)[C@@H](O)[C@H](O)[C@H]3O)ccc2Cl)cc1 [Dapagliflozin] | 0.454 | 0.557
25 | COc1ccccc1OCC(O)COC(N)=O (stereo not drawn) | 0.207 | 0.692
26 | COC(=O)Nc1nc2cc(C(=O)c3ccc(F)cc3)ccc2[nH]1 | 0.715 | 0.661
27 | CC(=O)OCC[N+](C)(C)C | 0.311 | 0.859
28 | NCC[C@H](O)C(=O)N[C@@H]1C[C@H](N)[C@@H](O[C@H]2O[C@H](CN)[C@@H](O)[C@H](O)[C@H]2O)[C@H](O)[C@H]1O[C@H]1O[C@H](CO)[C@@H](O)[C@H](N)[C@H]1O [Amikacin hydrate] | 0.412 | 0.639
29 | CS(=O)(=O)CCNCc1ccc(-c2ccc3ncnc(Nc4ccc(OCc5cccc(F)c5)c(Cl)c4)c3c2)o1 [Lapatinib Ditosylate (Tykerb)] | -0.0239 | 1.52
30 | O=C(O)C(=O)O.[NH-][C@@H]1CCCC[C@H]1[NH-].[Pt+2] | 0.253 | 1.17
31 | O=C(c1ccccc1)c1ccc2n1CCC2C(=O)O (stereo not drawn) | 0.247 | 0.711
32 | COc1cc(CNC(=O)CCCC/C=C/C(C)C)ccc1O | 0.0346 | 0.539
33 | CC#CCn1c(N2CCC[C@@H](N)C2)nc2c1c(=O)n(Cc1nc(C)c3ccccc3n1)c(=O)n2C | 0.315 | 0.667
34 | CCCc1nc2c(C)cc(-c3nc4ccccc4n3C)cc2n1Cc1ccc(-c2ccccc2C(=O)O)cc1 | 0.106 | 0.194
35 | CNNCc1ccc(C(=O)NC(C)C)cc1 | 0.425 | 0.606
36 | Cc1ccccc1C(=O)Nc1ccc(C(=O)N2CCCC(O)c3cc(Cl)ccc32)c(C)c1 (stereo not drawn) | 0.188 | 0.541
37 | CN[C@@H]1[C@H](O)[C@H](NC)[C@H]2O[C@@]3(O)C(=O)C[C@@H](C)O[C@H]3O[C@@H]2[C@H]1O | 0.198 | 0.555
38 | COC(=O)C1=C(C)NC(C)=C(C(=O)OCCN(C)Cc2ccccc2)C1c1cccc([N+](=O)[O-])c1 (stereo not drawn) | -0.00636 | 1.02
39 | C=CC[C@@H]1/C=C(\C)C[C@H](C)C[C@H](OC)[C@H]2O[C@@](O)(C(=O)C(=O)N3CCCC[C@H]3C(=O)O[C@H](/C(C)=C/[C@@H]3CC[C@@H](O)[C@H](OC)C3)[C@H](C)[C@@H](O)CC1=O)[C@H](C)C[C@@H]2OC [FK-506 (Tacrolimus)] | 0.0621 | 1.04
40 | C[C@@H]1CCN(C(=O)CC#N)C[C@@H]1N(C)c1ncnc2[nH]ccc12 | 0.325 | 0.9
41 | Cc1cccc(C)c1OCC(=O)N[C@@H](Cc1ccccc1)[C@@H](O)C[C@H](Cc1ccccc1)NC(=O)[C@H](C(C)C)N1CCCNC1=O [Lopinavir (ABT-378)] | 0.126 | 0.671
42 | CN1C(C(=O)Nc2ccccn2)=C(O)c2sccc2S1(=O)=O | 0.0134 | 0.778
43 | CC(=O)N[C@H]1[C@H]([C@H](O)[C@H](O)CO)OC(C(=O)O)=C[C@@H]1NC(=N)N [Zanamivir (Relenza)] | 0.233 | 0.719
44 | CC(C)(C)NC[C@H](O)COc1cccc2c1CCCC2=O | 0.401 | 0.5
45 | CCC[C@H](NC(=O)[C@@H]1[C@H]2CCC[C@H]2CN1C(=O)[C@@H](NC(=O)[C@@H](NC(=O)c1cnccn1)C1CCCCC1)C(C)(C)C)C(=O)C(=O)NC1CC1 [Telaprevir (VX-950)] | 0.0337 | 1.39
46 | Clc1ccc(C(Cn2ccnc2)OCc2ccc(Sc3ccccc3)cc2)c(Cl)c1 (stereo not drawn) [Fenticonazole nitrate] | -0.002 | 0.0182

Row | Compound | normalized GFP fluorescence [1] | normalized DsRed fluorescence [2]
47 | CC1(C)S[C@@H]2[C@H](NC(=O)Cc3ccccc3)C(=O)N2[C@H]1C(=O)O | 0.0214 | 0.0849
48 | CC1(C)O[C@@H]2C[C@H]3[C@@H]4CCC5=CC(=O)C=C[C@]5(C)[C@@]4(F)[C@@H](O)C[C@]3(C)[C@]2(C(=O)CO)O1 | 0.603 | 0.613
49 | CC(=O)O[C@]1(C(C)=O)CC[C@H]2[C@@H]3C=C(C)C4=CC(=O)CC[C@]4(C)[C@H]3CC[C@@]21C | 0.381 | 0.78
50 | CC(C)(C)NC[C@H](O)COc1nsnc1N1CCOCC1 | 0.208 | 0.811
51 | O=C1CN(/N=C/c2ccc(-c3ccc([N+](=O)[O-])cc3)o2)C(=O)N1 | 0.519 | 0.706
52 | Cc1nc(=O)c2cc(CN(C)c3ccc(C(=O)N[C@@H](CCC(=O)O)C(=O)O)s3)ccc2[nH]1 [Raltitrexed (Tomudex)] | 0.657 | 0.532
53 | O=C(O)Cc1ccccc1Nc1c(Cl)cccc1Cl [Diclofenac] | 0.0393 | 0.175
54 | COc1ccc(O)cc1 | 0.353 | 0.504
55 | CC(C)NCC(O)c1ccc(NS(C)(=O)=O)cc1 (stereo not drawn) | 0.417 | 0.703
56 | CCC[C@H](N[C@@H](C)C(=O)N1[C@H](C(=O)O)C[C@@H]2CCCC[C@@H]21)C(=O)OCC [Perindopril Erbumine (Aceon)] | 0.225 | 0.779
57 | CCC(C)n1ncn(-c2ccc(N3CCN(c4ccc(OCC5COC(Cn6cncn6)(c6ccc(Cl)cc6Cl)O5)cc4)CC3)cc2)c1=O (stereo not drawn) | 0.389 | 0.642
58 | CC(C)[N+](C)(CCOC(=O)C1c2ccccc2Oc2ccccc21)C(C)C | 0.295 | 0.691
59 | CCN1CCCC1CNC(=O)c1cc(S(=O)(=O)CC)c(N)cc1OC (stereo not drawn) [Amisulpride] | 0.514 | 0.816
60 | CN[C@@H]1[C@H](O[C@H]2[C@H](O[C@H]3[C@H](O)[C@@H](O)[C@H](NC(=N)N)[C@@H](O)[C@@H]3NC(=N)N)O[C@@H](C)[C@]2(O)CO)O[C@@H](CO)[C@H](O)[C@H]1O | 0.292 | 0.832
61 | CCN1C(=O)NC(c2ccccc2)C1=O (stereo not drawn) | 0.469 | 1.21
62 | C[C@]12CCC3=C4CCC(=O)C=C4CC[C@H]3[C@@H]1CC[C@@]2(O)CC#N [Dienogest] | 0.271 | 0.746
63 | Nc1nc2[nH]cc(CCc3ccc(C(=O)N[C@@H](CCC(=O)O)C(=O)O)cc3)c2c(=O)[nH]1 | 0.937 | 0.63
64 | C1CCC(C(CC2CCCCN2)C2CCCCC2)CC1 (stereo not drawn) | 0.000248 | 0.0259
65 | CCOc1ccccc1OC(c1ccccc1)C1CNCCO1 (stereo not drawn) [Reboxetine mesylate] | 0.435 | 0.581
66 | CCC(=O)NCC[C@@H]1CCc2ccc3c(c21)CCO3 | 0.8 | 0.671
67 | OC[C@H]1O[C@H]([S-])[C@H](O)[C@@H](O)[C@@H]1O.[Au+] | 0.232 | 0.538
68 | CC(NCCc1ccc(O)cc1)C(O)c1ccc(O)cc1 (stereo not drawn) | 0.828 | 0.736
69 | CCn1cc(C(=O)O)c(=O)c2cc(F)c(N3CCNCC3)nc21 [Enoxacin (Penetrex)] | 0.206 | 0.928
